Laboratory results reported in PubChem BioAssay (NCI).
This is part of a sample that, as a whole, favours compounds with a hit. Of some 83,000 tested, about 20% had one in any assay.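 Plates (96-well) were seeded with cells, treated with compound at one concentration, and incubated for 48 hours before percent growth was determined.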 Active and inactive are the calls of the source. The calls were made as follows: active = growth percent below 10; inactive = the rest.

How the values were obtained:
Test in all cases: NCI-60 one-dose screen, 48 h (100 = growth as untreated, 0 = no growth, -100 = all killed)
Conditions in all cases: 10 µM unless noted
[1] = system: HCT-15 colon
[2] = system: HT29 colon
[3] = system: SNB-75 CNS
[4] = system: SNB-19 CNS
[5] = system: U251 CNS
[6] = system: PC-3 prostate
[7] = system: SK-MEL-5 melanoma
[8] = system: UACC-62 melanoma
[9] = system: LOX IMVI melanoma
[10] = system: SK-MEL-28 melanoma
[11] = system: SK-MEL-2 melanoma
[12] = system: EKVX NSCLC
[13] = system: SN12C renal
[14] = system: UO-31 renal
[15] = system: TK-10 renal
[16] = system: ACHN renal
[17] = system: CAKI-1 renal
[18] = system: A498 renal
[19] = system: CCRF-CEM leukemia
[20] = system: MOLT-4 leukemia

Measured: growth

CC[C@@H]1NC(=O)[C@@H]2CCCCN2C(=O)[C@@H]2CCCN2C(=O)[C@@H](NC(=O)[C@H](Cc2cc(F)cc(F)c2)NC(=O)Nc2ccc(C3CC3)cc2F)[C@H](C)OC(=O)[C@@H]2C[C@@H](C)CN2C1=O
active: [1] 4.6% | [2] 4.98% | [7] -45% | [8] 7.28% | [11] 9.64% | [17] 9.54% | [18] -5.62%
inactive: [3] 10.4% | [4] 15.7% | [5] 24.5% | [6] 12.5% | [9] 16.4% | [10] 13.5% | [12] 20.4% | [13] 12% | [14] 11.2% | [15] 34% | [16] 12.1% | [19] 40.5% | [20] 17%

O=C1Nc2ccccc2/C1=C/C(=O)c1ccc(N2CCCC2)cc1
inactive: [1] 23.1% | [3] 23.3% | [4] 57.2% | [6] 38.2% | [7] 65.2% | [8] 34.5% | [10] 76.5% | [11] 58.7% | [12] 76.1% | [13] 15.6% | [14] 47.1% | [15] 42.8% | [16] 30.7% | [17] 18.1% | [18] 65.8% | [19] 10.4%
active: [2] -9.76% | [5] 4.98% | [9] -17% | [20] 3.55%

Clc1ccc(/C=N/Nc2nc3ccccc3s2)c(Cl)c1
inactive: [1] 85% | [2] 84.1% | [3] 84.3% | [4] 103% | [5] 76.3% | [6] 79.5% | [7] 98.4% | [8] 103% | [9] 84.7% | [10] 114% | [11] 112% | [12] 66.9% | [13] 95.3% | [14] 68.2% | [15] 95.4% | [16] 82.8% | [17] 82% | [18] 81.6% | [19] 80.5% | [20] 98.4%

COc1cc2c(cc1OC(C)=O)C(=O)CCCC2
inactive: [1] 83% | [2] 96.5% | [3] 54.2% | [4] 109% | [5] 94.4% | [6] 87.5% | [7] 90.1% | [8] 105% | [9] 95.6% | [10] 95.2% | [11] 99.3% | [12] 104% | [13] 112% | [14] 88.4% | [15] 118% | [16] 92.5% | [17] 73.8% | [18] 68.3% | [19] 102% | [20] 115%

Nc1cc(NN=C(c2ccc(O)cc2)c2ccc(O)cc2)c([N+](=O)[O-])cc1[N+](=O)[O-]
active: [1] 4.01% | [4] -22.6% | [5] 4.49% | [7] -85.4% | [9] -32.5% | [11] -93.6% | [14] -88.7%
inactive: [2] 98.4% | [3] 78.2% | [6] 64.2% | [8] 42.3% | [10] 80.8% | [12] 97% | [13] 53% | [15] 84.3% | [16] 18.1% | [17] 90.7% | [18] 101% | [19] 91.3% | [20] 69.5%

COc1cc(C)cc2oc3oc(=O)c(C(=O)c4cc5cc(Br)ccc5o4)cc3c(=O)c12
inactive: [1] 103% | [2] 110% | [3] 86.6% | [4] 100% | [5] 102% | [6] 102% | [7] 102% | [8] 99.9% | [9] 97.4% | [10] 106% | [11] 114% | [12] 100% | [13] 97.6% | [14] 72.7% | [15] 121% | [16] 95.8% | [17] 91.8% | [18] 92.2% | [19] 120% | [20] 106%
